This note sets out measurements from PubChem BioAssay (NCATS).

Records with an inconclusive call do not appear. A number with no mark means an inactive call. The call rests on the fitted dose curve; in most records, active means well fitted activation curve with a large enough effect; inconclusive means small, poorly fitted or top-dose-only effect, or effect the other way; inactive means flat fitted curve, though single readings scatter.

The assay is described as follows: Cellular Toxicity (caspase-3) NIH 3T3 (AID 666).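 Further: caspase signal read after 16 h compound exposure.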 The settings on record: NIH 3T3 caspase-3 activation, apoptosis/toxicity, 0% DMSO, 100% is 100 µM tamoxifen; series mostly up to 92.2 µM; caspase-3 activation: at the top concentration. From the text: NIH Chemical Genomics Center [NCGC]
NIH Molecular Libraries Screening Centers Network [MLSCN]
National Institutes of Environmental Health Sciences [NIEHS]
National Toxicology Program [NTP]
We have developed a 1536-well cell-based assay for quantitative high throughput screening (qHTS) against a number of cell lines to determine in vitro caspase 3/7 of small molecules. This particular assay uses the NIH 3T3 cell line which is derived from mouse fibroblasts.
NCGC Assay Protocol Summary:
The Caspase-Glo 3/7 assay (Promega) is a homogeneous method to measure caspase-3 and caspase-7 activities in cultured cells. The quantitation of caspase 3/7 activity is based on the cleavage of a peptide-aminoluciferin substrate. After caspase cleaves the substrate the free aminoluciferin is liberated and serves as the substrate of luciferase, which generates the light. The luminescent signal is proportional to amount of caspase 3/7 activity present.
Using the Caspase-Glo 3/7 assay, the amount of caspase 3/7 activity was measured in the NIH 3T3 cell line with complete culture medium following compound treatment for 16 hours. The assay was performed in opaque white 1536-well plates. In the screen, tamoxifen and doxorubicin were used as positive controls. Library compounds were measured for their ability to cause the activation of caspase 3/7 in the cell line, as reflected by an increase in luminescence signal, in a concentration-dependent manner. Data were normalized to the controls for basal activity (DMSO only) and 100% stimulation (100 uM tamoxifen). AC50 values were determined from concentration-response data modeled with the standard Hill equation.
qHTS protocol for caspase 3/7 assay in NIH 3T3 cells
[Step] [Parameter] [Value] [Description]
1. Reagent; 5 uL; 1000 NIH 3T3 cells/well
2. Time; 5 hr; 37 °C incubation
4. Controls; 23 nL; Tamoxifen 0.23 uM to 100 uM & Doxorubicin 7.0 pM to 100 uM
5. Time; 16 hr; 37 °C incubation
6. Reagent; 5 uL; Caspase-Glo 3/7 reagent
7. Time; 20 min; Room Temperature
8. Detection; Luminescence; Viewlux plate reader
Keywords: caspase 3/7, apoptosis, NIH 3T3 cell line, luminescence, NTPHTS, NTPHTS_NCGC, NIEHS, EPA, DSSTox, MLSMR, MLSCN, NIH Roadmap, qHTS, NCGC
On to `CC/C(=C(\c1ccccc1)c1ccc(OCCN(C)C)cc1)c1ccccc1`, for which the “caspase-3 activation” value is 9.45%.

Take `O=c1[nH]cnc2c1ncn2[C@H]1CC[C@@H](CO)O1`: the “caspase-3 activation” value was -3.98%.

On to `CCCCC1C(=O)N(c2ccccc2)N(c2ccccc2)C1=O`, for which the “caspase-3 activation” value was -4.65%.

Regarding `CC1=C(/C=C/C(C)=C/C=C/C(C)=C/C(=O)Nc2ccc(O)cc2)C(C)(C)CCC1`, the “caspase-3 activation” value was 26.1%.

With `CC(=O)c1ccc(S(=O)(=O)NC(=O)NC2CCCCC2)cc1`, the “caspase-3 activation” value was 0.716%.

On to `O=c1cc(-c2ccc(O)cc2)oc2cc(O)cc(O)c12`, for which the “caspase-3 activation” value was -25.8%.

Take `O=c1c(O)c(-c2ccc(O)cc2)oc2cc(O)cc(O)c12`: the “caspase-3 activation” value was -20.9%.

With `O=C(O)Cc1cccc2ccccc12`, the “caspase-3 activation” value was -6.4%.

Regarding `CCCNC(=O)NS(=O)(=O)c1ccc(Cl)cc1`, the “caspase-3 activation” value was -3.37%.

In the case of `CN(C)CCC(c1ccccc1)c1ccccn1` (stereo not given), the “caspase-3 activation” value was 0.845%.

Regarding `O=c1c(-c2ccc(O)cc2)coc2cc(O)ccc12`, the “caspase-3 activation” value is -27.3%.

Consider `O=C(O)c1cc(O)c2c(c1)C(=O)c1cccc(O)c1C2=O`, for which the “caspase-3 activation” value was -18.8%.

Consider `O=C1NC(=O)C(c2ccccc2)(c2ccccc2)N1`, for which the “caspase-3 activation” value is -5.84%.

Consider `CC(=O)O[C@]1(C(C)=O)CC[C@H]2[C@@H]3C=C(Cl)C4=CC(=O)[C@@H]5C[C@@H]5[C@]4(C)[C@H]3CC[C@@]21C`, for which the “caspase-3 activation” value was 4.35%.

For the compound `CCn1cc(C(=O)O)c(=O)c2ccc(C)nc21`, the “caspase-3 activation” value was 2.41%.
